# Screens as filed in PubChem BioAssay.
# FEN1 inh: human FEN1 inhibition; P39748; Recombinant FEN1 flap cleavage, fluorescence, 15 min; Potency, µM (highest dose often 114 µM), inactives show at the highest dose activity change, negative = inhibition, actives largely listed as inhibitors; 390,000 tested, 0.35% active; AID 588795; note: % is set by controls: 0 for no effect and ±100 for the full control effect; nearly all actives have a fitted effect of over 65% in size
#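 With each library titrated from low to high concentration, compounds met 10 nM FEN1 for 15 min at room temperature before 50 nM substrate was added; readings at 0 and 15 min fed four-parameter Hill curve fits.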
# WRN helicase inh: WRN helicase (human) inhibition; WRN helicase unwinding, fluorescent forked duplex, kinetic; Potency, µM (series often up to 114 µM), without a hit: top-dose activity change, negative = inhibition, most hits filed as inhibitors; 360,000 tested, 0.46% active; note: % is set by controls: 0 for no effect and ±100 for the full control effect; nearly all actives have a fitted effect of over 55% in size
#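 WRN at 20 nM final was preincubated with compound for 15 min at room temperature; reaction started with 100 nM forked duplex oligonucleotide carrying fluorophore and quencher plus 2 mM ATP (final). Unwinding followed kinetically by red fluorescence (ex 525/em 598 nm).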
# POLI inh: inhibitors of human DNA polymerase iota; Q9UNA4; Pol iota fluorescent replication assay, 10 min; Potency, µM (titrated, usually from 115 µM), without a hit: top-dose activity, negative = inhibition, most hits filed as inhibitors; 390,000 tested, 1% active
#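 Fluorescent replication assay read twice, at 0 min and 10 min after adding 50 nM (final) substrate. Enzyme (10 nM) and compounds were first incubated 15 min at room temperature; enzyme-free buffer wells were negative controls.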
# Pol beta inh: blocks human DNA polymerase beta activity; P06746; Pol beta primer extension/strand displacement, fluorescence kinetic; Potency, µM (series often up to 114 µM), for inactives: top-dose activity change, negative = inhibition, most hits filed as inhibitors; 340,000 tested, 1.3% active; AID 485314; note: % is set by controls: 0 for no effect and ±100 for the full control effect
#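 Homogeneous kinetic assay of primer extension and strand displacement by 10 nM Pol beta, preincubated 15 min at room temperature with compound before 50 nM substrate (final) was added. Read at 0 and 10 min; four-parameter Hill fit.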
# Pol kappa inh: blocks human DNA polymerase kappa activity; Q9UBT6; Potency, µM (highest dose often 107 µM), for inactives: at the highest dose activity, negative = inhibition, usual class: inhibitors; purified Pol kappa, fluorescent DNA synthesis assay, 10 min; AID 588579; 400,000 tested, 0.53% active; note: % is set by controls: 0 for no effect and ±100 for the full control effect
#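 Inhibition of 10 nM Pol kappa is measured by a fluorescent read-out at 0 and 10 min following addition of 50 nM substrate (final), with a 15-min room-temperature compound preincubation.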
# POLH inh: inhibitors of human DNA polymerase eta. Q9Y253. recombinant Pol eta, fluorescent DNA replication assay. Potency, µM (highest dose often 114 µM), inactives show at the top dose activity change, negative = inhibition, most hits filed as inhibitors. 390,000 tested, 1.2% active. AID 588591; note: % is set by controls: 0 for no effect and ±100 for the full control effect
#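 Fluorescent replication assay: 50 nM final substrate added after a 15 min room-temperature compound preincubation with 10 nM enzyme. Signal taken at 0 min and again at 10 min.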
# Starred values were filed as active, the others as inactive; ? = inconclusive; . = no result shown; ! = not confirmed by another sample; [ ] = remark or other dose. An excerpt weighted towards active compounds, which were near 2.4% of everything screened. Calls come from the whole dose curve; as a rule, active = well fitted curve in the direction sought with a large enough effect; inconclusive = small, poorly fitted or top-dose-only effect, or another doubt; inactive = no such curve, though single readings can be large; an effect the other way counts as inactive or inconclusive. Potency is the fitted concentration of half-maximal effect.
SMILES,FEN1 inh,WRN helicase inh,POLI inh,Pol beta inh,Pol kappa inh,POLH inh
CCc1ccc(NC(=O)CS(=O)CC(=O)Nc2ccc(N3CCOCC3)cc2)cc1 (stereo not given),-1%,-17%,?,22µM*,-11%,?
Cc1noc(C)c1CSc1nc2ccccc2nc1NS(=O)(=O)c1ccc(Cl)cc1,-8%,-24%,?,3%,-9%,79µM*
Cc1cccc(C)c1NC(=O)Cn1c(=O)n(Cc2ccc(C(=O)NCc3ccco3)cc2)c(=O)c2sccc21,-6%,.,45µM*,45µM*,-21%,.
COc1ccc(/C=c2\s/c(=C(/C#N)C(=O)NCc3ccco3)n(-c3ccccc3)c2=O)cc1,0%,1%[57.1 µM],53%,2%,1%,-10%
CN(C)c1ccc(/C=C2\C=Cc3ccccc32)cc1Cl,0%,.,8%,.,-15%,.
NC(=O)c1ccc(-n2c(CCC(=O)O)ccc2-c2cccs2)cc1,-3%,-6%,99%,11%,-44%,-8%
Cc1cc(C)cc(OCC(=O)NCC2(N(C)C)CCCCC2)c1,17%,.,19%,10%,-17%,-10%
CCc1ccc(NC(=O)c2ccc3c(c2)C(=O)N(Cc2ccco2)C3=O)cc1,4%,-27%,?,20µM*,50µM*,20µM*
Fc1ccccc1-n1ncc2c1ncn1nc(-c3ccccc3Cl)nc21,-2%,.,22%,0%,0%,.
CCSc1nnc(NC(=O)C2Cc3ccccc3CN2C(=O)c2ccco2)s1 (stereo not given),-11%,?,?,22µM*,?,28µM*
O=C(O)c1ccc(/C=C/C(=O)c2ccc3c(c2)OCCCO3)cc1,-1%,-9%[11.6 µM],?,9%,-3%,22µM*
CCC(=O)Oc1ccc(/C=C(\C#N)c2nc3ccccc3[nH]2)cc1OC,-21%,.,64%,1%,-18%,.
Cc1nn(-c2ccc(Cl)cc2)c2nc(-c3cccnc3)cc(C(F)(F)F)c12,-10%,.,14%,0%,-23%,-7%
Cc1c(Cl)cccc1NC(=O)CN1C(=O)COc2ccc(S(=O)(=O)N3CCOCC3)cc21,0%,.,43%,0%,-13%,-17%
COc1ccc(NC(=O)c2ccc3c(c2)C(=O)N(Cc2ccncc2)C3=O)cc1S(N)(=O)=O,-35%,?,32µM*,.,-10%,?
Cc1ccc(S(=O)(=O)N/N=C\c2cc3c(cc2Br)OCO3)cc1,-6%,-1%,-2%,-25%,-8%,-3%
Cc1ccc2c(=O)c3ccccc3n(CCCN)c2c1C,.,.,.,.,7.9µM*!,.
Cc1cccc(C)c1NC(=O)CN1C(=O)S/C(=C\c2cccn2C)C1=O,-1%,-9%,0%,29%,-18%,0%
O=C(O)CSc1nc(-c2ccc(Cl)cc2)nc2c1oc1ccccc12,-16%,-14%,7%,56µM*,-16%,?
CCCC[C@H]1CCCO[C@@](C(=O)NCc2cc(C)n(C)n2)(C(F)(F)F)C1,-3%,.,40%,.,14%,.
Cc1ccccc1CN1CCN(CC(=O)NCc2ccccc2Cl)C1=O,6%,.,20%,1%,3%[60.1 µM],-20%
COc1ccc(/C=N/Nc2nc(C)cc(-c3ccccc3)n2)c(OC)c1,7%,-33%,192%,1%,6%,10%
CSc1nc(N)c2ncn([C@@H]3O[C@H](COP(=O)(O)OP(=O)(O)O)C(O)[C@H]3O)c2n1 (stereo not given in full),.,.,.,.,-7%[60.1 µM],.
N=C(N)c1ccc(/C=C/c2ccc(C(=N)N)cc2O)cc1,?,.,35µM*,8.9µM*,?,-6%
Cc1csc(NC(=O)CSCC(=O)O)c1-c1nc2ccccc2s1,?,-17%[11.6 µM],?,-23%,1%,89µM*
SMILES,FEN1 inh,WRN helicase inh,POLI inh,Pol beta inh,Pol kappa inh,POLH inh
CCc1ccc(NC(=O)CS(=O)CC(=O)Nc2ccc(F)cc2F)cc1 (stereo not given),-4%,-9%,?,40µM*,-22%,-4%
Cc1nc(-c2ccc(S(=O)(=O)NCc3ccc(OC(C)C)cc3)cc2)co1,-2%,.,-3%,3%,-5%[60.1 µM],-7%
O=C(Oc1ccc([N+](=O)[O-])cc1)C1CC(=O)N(c2ccc3c(c2)OCCO3)C1 (stereo not given),-3%,-19%[11.6 µM],79µM*,.,-42%,?
O=C(NCc1ccco1)c1cc(-c2ccco2)on1,-5%,-6%[57.1 µM],89µM*,17%,-15%,3%
NC1=C(c2ccc([N+](=O)[O-])cc2)C(=O)CO1,4%,1%,62%,0%,-4%,-5%
Cc1nnc(SCc2nnc(-c3cccs3)o2)n1C,3%,-1%,17%,-6%,-4%,-23%
CCOc1ccc(NC(=O)c2ccc3c(=O)n4nc(Nc5ccccc5C)sc4nc3c2)cc1,2%,.,16%,-1%,0%,-19%
CCNC(=O)C1CC(=O)N(Cc2ccc3c(c2)OCO3)C(=Nc2ccc(F)cc2)S1 (stereo not given),-9%,-10%[57.1 µM],-10%,?,-7%,0%
NS(=O)(=O)c1ccc(CCNc2nc3c(-c4cccc(F)c4)nnn3c3ccc(Cl)cc23)cc1,2%,.,34%,?,3%,89µM*
CCC(=O)c1ccc(OCC(=O)N2CCCC2)c(OC)c1,2%,7%,5%,22µM*,5%,-11%
COc1ccccc1CN(Cc1cc2cc3c(cc2[nH]c1=O)OCCO3)Cc1nnnn1Cc1ccco1,?,-7%,?,14µM*,?,32µM*
O=C(CN1C(=O)c2cccnc2Oc2ccc(Cl)cc21)NCCCN1CCCCC1,-10%,.,33%,30%,-17%,-11%
O=S(=O)(O)c1cc(O)c2c(O)c(N=Nc3cc(Cl)ccc3O)c(S(=O)(=O)O)cc2c1,?,45µM*,22µM*,32µM*,16µM*,35µM*
O=C1C(=Cc2ccco2)CCCC1=Cc1ccco1,?,?,20µM*,.,50µM*,22µM*
CCOC(=O)C(=CNc1ccc(Cl)cn1)C(=O)OCC,0%,1%,-7%[58.9 µM],-4%,-10%,-13%
Cc1noc(C)c1-c1nc(NCCN2CCOCC2)c2ccccc2n1,.,.,.,.,4%[60.1 µM],.
